High-throughput results: PubChem BioAssay, several laboratories
TWEAK Fn14 block = inhibitors of TWEAK-Fn14 signaling, primary screen, luciferase reporter cells, uHTS. TWEAK-stimulated Fn14 reporter cells, luciferase luminescence, 8 h. inhibition, % at 10 µM. 360,000 compounds, 2% hits. AID 1159606, 2016; in the data active = inhibition above about 50%
LGR2 inh = inhibitors of bursicon-induced LGR2 CRE-luciferase signal, primary screen, cell-based, HEK293, CRE-luciferase reporter, bursicon stimulation; Drosophila bursicon receptor LGR2 (rickets); bursicon-stimulated, 4 h; inhibition, % at 9.99 µM; 380,000 compounds, 0.35% hits; AID 720647, 2013;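 active = drop in luminescence signal, shown as inhibition above about 50% in the replicate tests, limit read from the data, passing the limit was not always enough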;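 also: agonist challenge used bursicon conditioned medium at about half maximal strength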
KKLEB cytotox = cytotoxicity in KKLEB CF airway cells, primary screen, cytotoxicity control for CF NF-kB inhibitor project, cell-based, uHTS, fluorescence assay plates. KKLEB CF airway cells viability, ATPlite luminescence, overnight; active compounds read low; cells stimulated with P. aeruginosa culture filtrate. activity change (cytotoxicity), % at 5 µM. 360,000 compounds, 0.36% hits;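 active = corrected activity change at or below -50% at 5 µM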
TROY signal inh = inhibitors of TROY-driven NF-kB signaling, primary screen, Q293 LMP1-TROYcd cells, NF-kB luciferase, uHTS | Q293 LMP1-TROYcd NF-kB luciferase reporter, 4 h | inhibition, % at 10 µM | 360,000 compounds, 0.98% hits | AID 1347056, 2019;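 active = compounds whose plate-normalised and pattern-corrected inhibition of the luciferase reporter signal at the single screening dose is 50% or more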
CF NFkB block = inhibitors of PAF-induced NF-kB signaling, primary screen, cell-based, GFP fluorescence, uHTS. KKLEB NF-kB-GFP reporter, GFP fluorescence overnight. inhibition, % at 5 µM. 360,000 compounds, 0.86% hits;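 active = at least 50% inhibition at 5 µM, scaled per plate between neutral and stimulator controls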;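 also: PAF is a Pseudomonas aeruginosa culture filtrate used as stimulus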
EWS-Fli block = EWS/Fli-driven NR0B1 reporter inhibitors, primary screen, A673 cells, NR0B1 luciferase, luminescence, MLPCN library; viability-normalised; AID 651661, 2012; inhibition, % at 12.6 µM; 350,000 compounds, 0.67% hits;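 active = mean inhibition of at least 50% after viability correction, with every replicate also passing that limit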;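 also: firefly luciferase signal divided by Alamar Blue viability fluorescence both relative to DMSO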
Numbers stand for hits; . = inactive; ? = inconclusive; / = not tested or not shown. Compounds with a hit are over-represented: about 2.6% of the library has one in this group of screens.

SMILES	TWEAK Fn14 block	LGR2 inh	KKLEB cytotox	TROY signal inh	CF NFkB block	EWS-Fli block
C[C@H]1CN([C@@H](C)CO)C(=O)c2cc(C#CC(C)(C)O)cnc2O[C@H]1CN(C)C(=O)C1CC1	/	.	/	/	/	.
CC(=O)N(C)C[C@H]1Oc2ncc(-c3ccc(C#N)cc3)cc2C(=O)N([C@@H](C)CO)C[C@H]1C	/	.	/	/	/	.
COc1cccc(C(=O)C(C#N)=C(SC)SC)c1	.	.	-58	.	66	.
CC12CCC(C(=O)Nc3ccc4c(c3)OCCO4)(OC1=O)C2(C)C (stereo not given)	83.5	/	.	70.3	.	/
CCCc1ccc(C(=O)O/N=C(\N)c2ccccn2)cc1	99	103	.	83	.	88
Cc1cc2c(cc1C)CSC(c1c(O)ccc3ccccc13)SC2	75	/	.	.	.	/
O=c1c(Sc2ccccc2)c(C(F)(F)F)[nH]n1-c1ccccc1	.	/	.	53	.	/
C/C=C/c1cnc2c(c1)C(=O)N([C@H](C)CO)C[C@H](C)[C@@H](CN(C)Cc1ccccc1)O2	/	.	/	/	/	.
Cc1cc(C(=O)COC(=O)c2cccnc2Cl)c(C)n1CC1CCCO1 (stereo not given)	99	/	.	88	.	.
CC(=O)C1=C(O)C(=O)N(CCC(=O)O)C1c1ccccc1Cl (stereo not given)	59	/	.	.	.	/
C[C@@H]1CCCCO[C@@H](CN(C)C(=O)c2ccccc2)[C@H](C)CN([C@H](C)CO)C(=O)c2cc(NC(=O)CCC(F)(F)F)ccc2O1	/	.	/	/	/	.
COC(=O)C1C2CC3c4[nH]c5cc(OC)ccc5c4CCN3CC2CC(OC(=O)CC(C)=O)C1OC (stereo not given)	.	.	.	.	.	.
C[C@@H]1CN([C@H](C)CO)C(=O)CCCn2nncc2CO[C@H]1CN(C)C(=O)Nc1cccc2ccccc12	.	?	.	.	.	.
CCc1cc2c(=O)nc3n(c2s1)Cc1ccccc1/C3=C(/O)c1ccccc1Cl	.	/	.	.	.	/
CCC(=O)N1CCN(c2ccc(NC(=O)c3cc4ccccc4o3)cc2Cl)CC1	93	/	.	66	.	/
CN(C)c1ccc(C(=S)Nc2ccccc2)cc1	95.0	/	.	81.7	.	.
Cc1ccc(C(=O)N2CCN(c3ccc(NC(=O)c4ccc5c(c4)OCCO5)cc3)CC2)cc1	76	.	.	57	.	.
Cc1ccc(Nc2nc(N)nc(CSc3nc4ccccc4s3)n2)cc1	83	/	.	.	.	/
O=C(C[C@@H]1CC[C@@H]2[C@H](COC[C@@H](O)CN2Cc2ccccc2)O1)NCc1ccccc1Cl	/	.	/	/	/	.
Nc1cccnc1Oc1ccccc1F	.	/	.	68	.	.
Cn1nc([N+](=O)[O-])nc1Oc1ccccc1F	.	.	.	.	.	.
CCCCCCCC(=O)NNC(=O)Cc1ccccc1	.	.	.	.	.	.
Cc1ccc(/C=C2\CCOC2=O)cc1	.	.	.	.	.	.
COc1ccc(CCNc2cc(N3CCN(C(=O)c4ccccc4F)CC3)ccc2[N+](=O)[O-])cc1OC	93.2	/	.	.	.	/
O=C(Nc1cccc(F)c1)N1CC(=O)N2[C@@H](CO)[C@@H](c3ccc(-c4ccc(F)cc4)cc3)[C@@H]2C1	/	.	/	/	/	.
SMILES	TWEAK Fn14 block	LGR2 inh	KKLEB cytotox	TROY signal inh	CF NFkB block	EWS-Fli block
CC=Cc1ccc2n(c1=O)C[C@H]1[C@H](CO)[C@@H](C(=O)N[C@H](C)c3ccccc3)[C@@H]2N1Cc1cncnc1 (mixture of isomers)	/	.	/	/	/	.
Cn1c(N)c(C(=O)CSc2nn(-c3ccccc3)c(=S)s2)c(=O)n(C)c1=O	54.1	.	.	58.2	.	.
N#C[C@@H]1[C@@H](c2ccccc2)[C@H](CO)N1C(=O)C1CCCC1	/	.	/	/	/	.
COCCCN=C1NN=C(c2cc(C)n(-c3ccccc3F)c2C)CS1	59	.	.	.	.	58
COC(=O)c1cc2c(n1S(=O)(=O)c1ccc(C)cc1)C(=O)C(=O)c1[nH]cc(C(=O)OCc3ccccc3)c1-2	103	/	-69	65	85	/
COC(=O)c1nn(-c2ccc(OC)cc2)c(=O)cc1O	.	.	.	.	.	.
CCCCOc1ccc(-c2cnc3ccccc3n2)cc1	79	70	.	52	.	/
COc1ccc2cc3[n+](cc2c1O)CCc1cc2c(cc1-3)OCO2	.	.	/	.	/	.
CN(C)C(=O)C[C@H]1CC[C@@H]2[C@@H](COc3ccc(NC(=O)C4CCOCC4)cc3C(=O)N2C)O1	/	.	/	/	/	.
CCCCn1c(SCC(=O)Nc2cccc(OC)c2)nc2ccc(N3CCOCC3)cc2c1=O	.	/	.	62	.	/
CN(CCc1ccccc1)C(=O)c1ccc(NC(=O)Cc2ccc(NC(=O)C3CCCN(C(=O)CCc4ccccc4)C3)cc2)cc1 (stereo not given)	58	.	.	.	.	.
COc1ccc(-c2sc3cc4c(cc3c2C#CC2(O)CCCCC2)OCO4)cc1	.	.	.	.	.	.
CCOC(=O)C1=C(COC(=O)COc2ccc(C#N)cc2)NC(=O)NC1C (stereo not given)	90	.	.	.	.	/
O=C(Nc1ccc(Br)cc1)c1cccc(S(=O)(=O)Nc2cnc3ccccc3c2)c1	50.9	.	.	.	.	/
CCc1nnc(NC(=O)c2nc(Cl)ccc2Cl)s1	.	.	.	.	.	/
O=C(C[C@H]1C=C[C@@H](NC(=O)C2CCC2)[C@@H](CO)O1)NCc1ccccc1Cl	/	.	/	/	/	.
CO[C@@H](CN(C)Cc1ccc(-c2ccccn2)cc1)[C@@H](C)CN(C(=O)Nc1ccc(F)cc1)[C@H](C)CO	/	.	/	/	/	.
Cc1ccc(/C=C2/CNC/C(=C/c3ccc(C)cc3)C2=O)cc1	104	55	-63	.	80	53
CC(C)CC#Cc1ccc2c(c1)O[C@H](CN(C)S(=O)(=O)c1ccc(F)cc1)[C@@H](C)CN([C@@H](C)CO)S2(=O)=O	/	.	/	/	/	.
O=C(CC(Nc1ccccc1Cl)C(=O)O)c1ccccc1 (stereo not given)	61	.	.	65	.	.
CC(=O)OCC(=O)[C@@]1(O)CC[C@H]2[C@@H]3C[C@H](C)C4=CC(=O)C=C[C@]4(C)[C@H]3[C@@H](O)C[C@@]21C	.	.	.	.	77.3	.
